Measurements published in PubChem BioAssay AID1159580 (chemical genetic matrix, 2015).
About 2,000 (36%) of roughly 5,500 compounds were called active. Inconclusive results (about 18%) are left out. Rule as the data show it: active = normalized growth mostly below about 0.91 (no sharp cut-off); inconclusive = no clear call, values can overlap the other calls; inactive = mostly above about 0.92. Some of the results follow.

Assay: chemical genetic growth profiling, strain panel (AID 1159580);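 also: tested at 20 µM; growth read once vehicle control cultures reached saturation at 30 °C; 1 = growth at the plate median or of vehicle wells; lower values mean less growth of the strain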
Details: growth OD

Measured: normalized growth

C1CCN2CC3CC(CN4CCCCC34)C2C1 (centres undefined)
inactive: S. cerevisiae deletion strains, locus YJR043C, strain POL32, active compounds read low 1.02 | S. cerevisiae deletion strains, locus YJR075W, strain HOC1, active compounds read low 1.01 | S. cerevisiae deletion strains, locus YKL009W, strain mrt4, active compounds read low 1.02 | S. cerevisiae deletion strains, locus YKL068W, active compounds read low 1.01 | S. cerevisiae deletion strains, locus YKL085W, strain MDH1 (second series), active compounds read low 1 | S. cerevisiae deletion strains, locus YKL085W, strain MDH1, active compounds read low 1 | S. cerevisiae deletion strains, locus YKL160W, strain elf1, active compounds read low 0.991 | S. cerevisiae deletion strains, locus YKL190W, strain CNB1, active compounds read low 1 | S. cerevisiae deletion strains, locus YKR001C, strain vps1, active compounds read low 0.964 | S. cerevisiae deletion strains, locus YKR026C, strain gcn3, active compounds read low 1.02 | S. cerevisiae deletion strains, locus YKR091W, strain srl3, active compounds read low 1.01 | S. cerevisiae deletion strains, locus YLL001W, strain dnm1, active compounds read low 1.04 | S. cerevisiae deletion strains, locus YLL026W, active compounds read low 1.01 | S. cerevisiae deletion strains, locus YLL041C, strain sdh2, active compounds read low 1.02 | S. cerevisiae deletion strains, locus YLR027C, strain aat2, active compounds read low 1.01 | S. cerevisiae deletion strains, locus YLR039C, strain RIC1, active compounds read low 1.04 | S. cerevisiae deletion strains, locus YLR058C, strain SHM2, active compounds read low 1.02 | S. cerevisiae deletion strains, locus YLR102C, strain apc9, active compounds read low 1.01 | S. cerevisiae deletion strains, locus YLR221C, strain rsa3, active compounds read low 1.01 | S. cerevisiae deletion strains, locus YLR258W, strain gsy2, active compounds read low 1.02 | S. cerevisiae deletion strains, locus YLR262C, strain YPT6 (second series), active compounds read low 1 | S. cerevisiae deletion strains, locus YLR262C, strain YPT6, active compounds read low 1.01 | S. cerevisiae deletion strains, locus YLR268W, strain sec22, active compounds read low 0.894 | S. cerevisiae deletion strains, locus YLR320W, strain mms22, active compounds read low 1.03 | S. cerevisiae deletion strains, locus YLR330W, strain CHS5, active compounds read low 1.01 | S. cerevisiae deletion strains, locus YLR342W, strain FKS1 (second series), active compounds read low 1.03 | S. cerevisiae deletion strains, locus YLR342W, strain FKS1, active compounds read low 1.02 | S. cerevisiae deletion strains, locus YLR357W, strain rsc2, active compounds read low 1.04 | S. cerevisiae deletion strains, locus YLR370C, strain arc18, active compounds read low 1.02 | S. cerevisiae deletion strains, locus YLR371W, strain rom2, active compounds read low 0.967 | S. cerevisiae deletion strains, locus YLR384C, strain iki3, active compounds read low 1.02 | S. cerevisiae deletion strains, locus YML016C, strain PPZ1, active compounds read low 1.01 | S. cerevisiae deletion strains, locus YML032C, strain rad52, active compounds read low 1.03 | S. cerevisiae deletion strains, locus YML120C, strain ndi1, active compounds read low 1.01 | S. cerevisiae deletion strains, locus YML124C, strain tub3, active compounds read low 1.01 | S. cerevisiae deletion strains, locus YMR058W, strain fet3, active compounds read low 1.02 | S. cerevisiae deletion strains, locus YMR078C, strain ctf18, active compounds read low 1.02 | S. cerevisiae deletion strains, locus YMR125W, strain sto1, active compounds read low 1.06 | S. cerevisiae deletion strains, locus YMR129W, active compounds read low 1.03 | S. cerevisiae deletion strains, locus YMR205C, strain PFK2, active compounds read low 1.04 | S. cerevisiae deletion strains, locus YMR223W, strain ubp8, active compounds read low 0.909 | S. cerevisiae deletion strains, locus YMR231W, strain pep5, active compounds read low 1.02 | S. cerevisiae deletion strains, locus YMR263W, strain SAP30, active compounds read low 0.997 | S. cerevisiae deletion strains, locus YMR307W, strain GAS1, active compounds read low 1.02 | S. cerevisiae deletion strains, locus YNL067W, strain RPL9B, active compounds read low 0.988 | S. cerevisiae deletion strains, locus YNL071W, strain lat1, active compounds read low 1.02 | S. cerevisiae deletion strains, locus YNL128W, strain TEP1, active compounds read low 1.01 | S. cerevisiae deletion strains, locus YNL153C, strain GIM3, active compounds read low 0.986 | S. cerevisiae deletion strains, locus YNL209W, strain ssb2, active compounds read low 1.02 | S. cerevisiae deletion strains, locus YNL233W, strain BNI4, active compounds read low 0.998 | S. cerevisiae deletion strains, locus YNL248C, strain rpa49, active compounds read low 1.02 | S. cerevisiae deletion strains, locus YNL250W, strain rad50, active compounds read low 1.03 | S. cerevisiae deletion strains, locus YNL271C, strain bni1, active compounds read low 1.01 | S. cerevisiae deletion strains, locus YNL298W, strain CLA4, active compounds read low 1.01 | S. cerevisiae deletion strains, locus YNL322C, strain KRE1 (second series), active compounds read low 1.01 | S. cerevisiae deletion strains, locus YNL322C, strain KRE1, active compounds read low 1.01 | S. cerevisiae deletion strains, locus YNR049C, strain mso1, active compounds read low 1.02 | S. cerevisiae deletion strains, locus YNR052C, strain pop2, active compounds read low 1.02 | S. cerevisiae deletion strains, locus YOL006C, strain TOP1, active compounds read low 1.03 | S. cerevisiae deletion strains, locus YOL012C, strain htz1 0.345 | S. cerevisiae deletion strains, locus YOL147C, strain pex11, active compounds read low 1.01 | S. cerevisiae deletion strains, locus YOR001W, strain rrp6, active compounds read low 1.01 | S. cerevisiae deletion strains, locus YOR061W, strain CKA2, active compounds read low 1.01 | S. cerevisiae deletion strains, locus YOR069W, strain VPS5, active compounds read low 1.01 | S. cerevisiae deletion strains, locus YOR070C, strain gyp1, active compounds read low 1.02 | S. cerevisiae deletion strains, locus YOR080W, strain dia2, active compounds read low 1.02 | S. cerevisiae deletion strains, locus YOR083W, strain WHI5, active compounds read low 0.99 | S. cerevisiae deletion strains, locus YOR106W, strain vam3, active compounds read low 1 | S. cerevisiae deletion strains, locus YOR136W, strain idh2, active compounds read low 0.961 | S. cerevisiae deletion strains, locus YOR144C, strain elg1, active compounds read low 1.01 | S. cerevisiae deletion strains, locus YOR184W, strain ser1, active compounds read low 0.959 | S. cerevisiae deletion strains, locus YOR265W, strain rbl2, active compounds read low 1.02 | S. cerevisiae deletion strains, locus YOR270C, strain vph1, active compounds read low 1.03 | S. cerevisiae deletion strains, locus YOR290C, strain snf2, active compounds read low 0.985 | S. cerevisiae deletion strains, locus YOR316C, strain cot1, active compounds read low 1.01 | S. cerevisiae deletion strains, locus YPL051W, strain arl3, active compounds read low 0.998 | S. cerevisiae deletion strains, locus YPL055C, strain LGE1, active compounds read low 1 | S. cerevisiae deletion strains, locus YPL078C, strain atp4, active compounds read low 1 | S. cerevisiae deletion strains, locus YPL106C, strain sse1, active compounds read low 1.04 | S. cerevisiae deletion strains, locus YPL240C, strain hsp82, active compounds read low 1.03 | S. cerevisiae deletion strains, locus YPL241C, strain CIN2, active compounds read low 1.01 | S. cerevisiae deletion strains, locus YPR119W, strain clb2, active compounds read low 1 | S. cerevisiae deletion strains, locus YPR141C, strain kar3, active compounds read low 1.02 | S. cerevisiae deletion strains, locus YPR167C, strain met16, active compounds read low 0.992 | S. cerevisiae strains, strain wild type, active compounds read low 1.01
active: S. cerevisiae deletion strains, locus YLR418C, strain cdc73, active compounds read low 0.811 | S. cerevisiae deletion strains, locus YNL307C, strain MCK1, active compounds read low 0.294 | S. cerevisiae deletion strains, locus YPR163C, strain tif3, active compounds read low 0.873 | S. cerevisiae deletion strains, strain wtn01, active compounds read low 0.863
